The record followed here is a collection of fitness landscapes (doi:10.1126/science.1257360).

First the molecules themselves.
B1: PhoQ; a variant is named by its letters at X, in order, P23837 (parent)
chain: MKKLLRLFFPLSLRVRFLLATAAVVLVLSLAYGMVALIGYSVSFDKTTFRLLRGESNLFYTLAKWENNKLHVELPENIDKQSPTMTLIYDENGQLLWAQRDVPWLMKMIQPDWLKSNGFHEIEADVNDTSLLLSGDHSIQQQLQEVREDDDDAEMTHSVAVNVYPATSRMPKLTIVVVDTIPVELKSSYMVWSWFIYVLSANLLLVIPLLWVAAWWSLRPIEALAKEVRELEEHNRELLNPATTRELTSLVRNLNRLLKSERERYDKYRTTLTDLTHSLKTPLXXLQXXLRSLRSEKMSVSDAEPVMLEQISRISQQIGYYLHRASMRGGTLLSRELHPVAPLLDNLTSALNKVYQRKGVNISLDISPEISFVGEQNDFVEVMGNVLDNACKYCLEFVEISARQTDEHLYIVVEDDGPGIPLSKREVIFDRGQRVDTLRPGQGVGLAVAREITEQYEGKIVAGESMLGGARMEVIFGRQHSAPKDE

Over roughly 140,000 sequences, “enrichment ratio after two sorts for PhoP signalling” has its median near 0; the highest 2% begin near 11. Many of the other results were omitted from the sample, so the highest values are more common in it than they were.

Variants of B1 are the subject of this assay. Put plainly: enrichment ratio after two sorts for PhoP signalling (ratio (wild type AVST 3.29)); higher = more functional. The conditions noted are these: with PhoP (E. coli).
With KFYP, the enrichment ratio is not above 0.25. Turning to KYSQ, the enrichment ratio is not above 0.25.

With KEDF, the enrichment ratio was not above 0.25. Take HKIL: the enrichment ratio was not above 0.25. For the variant EQYF, the enrichment ratio is not above 0.25. In the case of DLKR, the enrichment ratio is not above 0.25.

As to IPGP, the enrichment ratio is not above 0.25. As to FPRY, the enrichment ratio is not above 0.25. Turning to GVMQ, the enrichment ratio amounted to 5.97.

As for SMPE, the enrichment ratio was 0.359. As for SLCW, the enrichment ratio was found to be 0.501.

In the case of SMWI, the enrichment ratio is not above 0.25.

For the variant SMGS, the enrichment ratio turned out to be 1.09. As to SMPA, the enrichment ratio was not above 0.25. For the variant SMPI, the enrichment ratio came out at 1.09.

On to SMIE, for which the enrichment ratio was not above 0.25. For SMCE, the enrichment ratio was determined as 11.7. As for SMTA, the enrichment ratio amounted to 11.8. Turning to SNCW, the enrichment ratio worked out at 10.3. As for SMCA, the enrichment ratio came out at 15.3. With SMCW, the enrichment ratio came out at 19.6.

In the case of AKLD, the enrichment ratio is not above 0.25. As for VWSC, the figure is not above 0.25. On to SVVD, for which the enrichment ratio was not above 0.25. Regarding RVNR, the enrichment ratio was not above 0.25. Regarding SMSR, the enrichment ratio was not above 0.25. As to SMAV, the enrichment ratio came to 5.92.

On to SMSI, for which the enrichment ratio is 12.9. Turning to KMAE, the enrichment ratio is not above 0.25. SMAE: the enrichment ratio is 25.2. As to SMSK, the enrichment ratio worked out at 2.79. Turning to HLVA, the enrichment ratio was not above 0.25. With AQPM, the enrichment ratio was not above 0.25. As for RVFT, the enrichment ratio is not above 0.25. Take NAGS: the enrichment ratio was not above 0.25. With RQQG, the enrichment ratio is not above 0.25. Consider TDMH, for which the enrichment ratio amounted to 18.2.

For FDMH, the enrichment ratio is not above 0.25. For FDCH the value was not above 0.25; for LTCH, not above 0.25. Regarding TDCH, the enrichment ratio was determined as 11.9. In the case of LTMH, the enrichment ratio was 2.1.

With EPTI, the enrichment ratio was not above 0.25. As for MAHQ, the figure is not above 0.25; as for EKMC, not above 0.25; as for SNGP, not above 0.25.

For YTGH, the enrichment ratio is not above 0.25. As for QRGH, the enrichment ratio is not above 0.25. As for STGH, the enrichment ratio was determined as 17.1. As to QGGH, the enrichment ratio is not above 0.25. For SNTH, the enrichment ratio came to 7.23.

For the variant QITH, the enrichment ratio is not above 0.25.

On to SNGH, for which the enrichment ratio turned out to be 23.3. With SRGH, the enrichment ratio was not above 0.25.

As for QIGH, the enrichment ratio was found to be 14. For the variant QEGH, the enrichment ratio was 24.6.

For the variant QIYH, the enrichment ratio was not above 0.25. As to YAAS, the enrichment ratio was not above 0.25. As for QNYF, the figure is not above 0.25.

In the case of GMNL, the enrichment ratio is not above 0.25.

Regarding SKVD, the enrichment ratio was not above 0.25. For LATP, the enrichment ratio is not above 0.25. For DRAC the value was not above 0.25; for VPLT, not above 0.25; for GGVS, not above 0.25. Consider FTAL, for which the enrichment ratio amounted to 0.293.

Turning to QVTH, the enrichment ratio is not above 0.25. As for QVGP, the figure is not above 0.25; as for QVGH, 15.9; as for LEIV, not above 0.25. For LEMV the value was 12.9; for LEMS, 8.78. Regarding LRMM, the enrichment ratio is not above 0.25. For LEEG the value was not above 0.25; for LEWI, 2.42; for LEGG, not above 0.25. On to LEGM, for which the enrichment ratio is not above 0.25. LEMG: the enrichment ratio worked out at 11.8. Regarding LEMK, the enrichment ratio was not above 0.25. In the case of LEMM, the enrichment ratio was found to be 11.3. On to LEWV, for which the enrichment ratio was 11.9. Take FPFR: the enrichment ratio is not above 0.25. For FVFS the value was not above 0.25; for GEKH, not above 0.25; for QGKV, not above 0.25. On to SSGP, for which the enrichment ratio was not above 0.25. For EPLM, the enrichment ratio is not above 0.25. With ALDK, the enrichment ratio was not above 0.25. On to IQNV, for which the enrichment ratio is not above 0.25.

Regarding TQNV, the enrichment ratio came to 14.2.

With WQLC, the enrichment ratio is not above 0.25. As for NQAH, the figure is not above 0.25; as for TQLC, 13.1; as for TQQT, 6.08. TQWT: the enrichment ratio was found to be 0.56.

For TQAH, the enrichment ratio worked out at 13.3.

Turning to TQAT, the enrichment ratio is 12.7.

On to EQNV, for which the enrichment ratio was not above 0.25. On to IQAH, for which the enrichment ratio is not above 0.25. Turning to NQLC, the enrichment ratio is not above 0.25.

For MGKS, the enrichment ratio is not above 0.25.

For INSM, the enrichment ratio was 0.298. For the variant IPGV, the enrichment ratio was not above 0.25.

For the variant PQPN, the enrichment ratio was not above 0.25. As for FQNC, the figure is not above 0.25; as for NNRL, not above 0.25; as for EKQI, not above 0.25. Regarding RWFN, the enrichment ratio was not above 0.25. As for NWQL, the enrichment ratio was not above 0.25.

Turning to VDAW, the enrichment ratio is not above 0.25. Take RNYN: the enrichment ratio is not above 0.25. FRWR: the enrichment ratio was not above 0.25. As for WYYY, the figure is not above 0.25. With TQAA, the enrichment ratio came out at 3.31. As to TQNW, the enrichment ratio was not above 0.25. As for TQNI, the enrichment ratio is not above 0.25. Regarding TQAD, the enrichment ratio was 11.6. Take TQLQ: the enrichment ratio was 5.05.

With TQRA, the enrichment ratio is not above 0.25. For the variant TQNT, the enrichment ratio was 15.4. As for TQET, the figure is not above 0.25; as for TQLS, 17.6. TQNY: the enrichment ratio came to 6.18.

Turning to LAAD, the enrichment ratio was not above 0.25. Take TQNS: the enrichment ratio came to 12.8. PAWD: the enrichment ratio was not above 0.25. In the case of SEAL, the enrichment ratio was determined as 7.85. As for GSHA, the figure is not above 0.25; as for AKYV, not above 0.25; as for FLDC, not above 0.25. For ANKM, the enrichment ratio was not above 0.25.

For TAGV, the enrichment ratio stood at 5.24.

As to ICLI, the enrichment ratio is 5.89. On to FVAK, for which the enrichment ratio is not above 0.25. As for FELQ, the figure is 8.46. As for IHIG, the figure is not above 0.25. With FQMT, the enrichment ratio is not above 0.25. As to TQLT, the enrichment ratio amounted to 18.8. As for TQKH, the figure is not above 0.25. With TQNH, the enrichment ratio worked out at 16.3.

As for TQRH, the enrichment ratio was not above 0.25. Take TQLK: the enrichment ratio amounted to 4.42.

For the variant TQLA, the enrichment ratio was determined as 4.57. As for EQMT, the enrichment ratio was not above 0.25. As to TQMT, the enrichment ratio came out at 14.6.

For the variant NNDT, the enrichment ratio is not above 0.25. For FCNF, the enrichment ratio was not above 0.25. For MPFQ, the enrichment ratio was not above 0.25. RPVE: the enrichment ratio was not above 0.25.

For the variant VATR, the enrichment ratio was not above 0.25.

Regarding FKHE, the enrichment ratio is not above 0.25. As for YRPV, the figure is not above 0.25; as for VMPF, not above 0.25.
